Experimental data published in paper PMC7862700, “An all-to-all approach to the identification of sequence-specific readers for epigenetic DNA modifications on cytosine”.

Columns and labels:
Test in all cases: DAPPL (digital affinity profiling via proximity ligation, sequencing); 10 mM Tris-HCl pH 7.5, 50 mM NaCl, 1 mM DTT, 4% glycerol, room temperature, 30 min; GST-TFs on glutathione beads, 16-mer random dsDNA library, 0.1% formaldehyde crosslink after washing; high values mean tight binding
Conditions in all cases: protein: recombinant; tags: N-terminal GST; dsDNA, one strand shown
ELK1 = target: T1, ELK1 (Homo sapiens, UniProt P19419 1-428)
T1 sequence: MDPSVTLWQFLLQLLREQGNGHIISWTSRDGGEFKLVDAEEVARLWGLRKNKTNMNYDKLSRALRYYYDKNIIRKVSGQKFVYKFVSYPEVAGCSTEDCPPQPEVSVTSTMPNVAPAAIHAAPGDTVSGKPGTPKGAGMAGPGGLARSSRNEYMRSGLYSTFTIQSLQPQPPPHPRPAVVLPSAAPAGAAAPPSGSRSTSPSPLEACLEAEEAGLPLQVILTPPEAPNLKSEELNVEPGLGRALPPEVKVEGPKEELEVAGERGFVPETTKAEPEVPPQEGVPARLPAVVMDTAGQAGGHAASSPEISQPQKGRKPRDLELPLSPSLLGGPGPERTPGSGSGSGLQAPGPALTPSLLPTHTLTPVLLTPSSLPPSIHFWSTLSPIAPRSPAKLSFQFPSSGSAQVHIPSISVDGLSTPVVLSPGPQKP
Method in brief: (§1)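 GST fusions of human transcription factors were expressed in yeast and captured with glutathione beads. Once given DNA barcodes and pooled alongside a tag-only sample, they were incubated for 30 min at room temperature with 200 nmole of a random double-stranded 16-mer DNA library in Tris/NaCl/DTT/glycerol buffer, then washed, crosslinked (0.1% formaldehyde), proximity-ligated, PCR-amplified and sequenced on an Illumina NextSeq500. The binding signal of each hexamer is its read frequency for a factor divided by its frequency for the tag-only sample.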

GABPA = target: T2, GABPA (Homo sapiens, UniProt Q06546 1-454)
T2 sequence: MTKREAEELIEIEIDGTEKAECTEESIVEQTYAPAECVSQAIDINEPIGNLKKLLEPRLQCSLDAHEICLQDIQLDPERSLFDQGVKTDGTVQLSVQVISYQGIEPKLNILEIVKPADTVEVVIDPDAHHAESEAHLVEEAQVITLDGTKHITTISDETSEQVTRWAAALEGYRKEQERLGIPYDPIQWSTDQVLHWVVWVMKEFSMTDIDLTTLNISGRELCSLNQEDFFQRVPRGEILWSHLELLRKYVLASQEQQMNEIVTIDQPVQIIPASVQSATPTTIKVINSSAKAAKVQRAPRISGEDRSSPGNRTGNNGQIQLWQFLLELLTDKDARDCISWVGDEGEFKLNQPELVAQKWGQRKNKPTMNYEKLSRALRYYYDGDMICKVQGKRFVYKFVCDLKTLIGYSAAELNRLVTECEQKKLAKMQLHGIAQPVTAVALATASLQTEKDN
Method in brief: as §1

ERG = target: T3, ERG (Homo sapiens, UniProt P11308 1-479)
T3 sequence: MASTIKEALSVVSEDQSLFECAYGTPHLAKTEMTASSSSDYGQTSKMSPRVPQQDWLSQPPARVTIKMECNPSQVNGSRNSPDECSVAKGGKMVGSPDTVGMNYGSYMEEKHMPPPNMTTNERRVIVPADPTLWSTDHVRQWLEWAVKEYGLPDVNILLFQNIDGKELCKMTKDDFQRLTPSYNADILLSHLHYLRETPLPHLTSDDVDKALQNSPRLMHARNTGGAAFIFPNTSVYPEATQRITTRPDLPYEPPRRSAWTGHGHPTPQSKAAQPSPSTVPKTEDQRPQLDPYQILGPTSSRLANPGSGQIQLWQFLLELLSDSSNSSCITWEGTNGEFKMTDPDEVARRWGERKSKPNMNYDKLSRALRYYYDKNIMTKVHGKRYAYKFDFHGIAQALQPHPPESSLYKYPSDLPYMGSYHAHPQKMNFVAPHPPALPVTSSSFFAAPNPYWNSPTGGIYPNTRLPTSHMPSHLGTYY
Method in brief: as §1

ELF1 = ELF1 (Homo sapiens, UniProt P32519 1-619)
Method in brief: as §1

EHF = target: T4, EHF (Homo sapiens, UniProt Q9NZC4 1-300)
T4 sequence: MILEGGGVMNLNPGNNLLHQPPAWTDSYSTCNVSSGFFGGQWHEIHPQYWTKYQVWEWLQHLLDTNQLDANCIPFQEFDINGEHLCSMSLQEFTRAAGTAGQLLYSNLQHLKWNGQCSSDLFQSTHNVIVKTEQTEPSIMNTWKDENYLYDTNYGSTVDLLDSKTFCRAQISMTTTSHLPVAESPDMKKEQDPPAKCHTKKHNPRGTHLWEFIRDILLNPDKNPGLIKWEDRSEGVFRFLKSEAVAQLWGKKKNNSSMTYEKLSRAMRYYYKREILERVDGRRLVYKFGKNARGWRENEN
Method in brief: as §1

ELK3 = target: T5, ELK3 (Homo sapiens, UniProt P41970 1-407)
T5 sequence: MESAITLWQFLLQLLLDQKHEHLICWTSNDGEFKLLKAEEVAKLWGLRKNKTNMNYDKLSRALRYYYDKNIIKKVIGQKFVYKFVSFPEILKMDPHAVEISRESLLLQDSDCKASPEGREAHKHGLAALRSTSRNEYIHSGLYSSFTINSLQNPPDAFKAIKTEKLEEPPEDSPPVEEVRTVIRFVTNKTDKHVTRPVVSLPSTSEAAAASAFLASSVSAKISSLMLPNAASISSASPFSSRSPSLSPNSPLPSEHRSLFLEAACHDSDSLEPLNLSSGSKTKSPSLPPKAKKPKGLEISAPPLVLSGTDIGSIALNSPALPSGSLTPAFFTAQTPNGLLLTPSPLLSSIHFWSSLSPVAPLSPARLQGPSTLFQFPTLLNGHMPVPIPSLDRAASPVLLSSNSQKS
Method in brief: as §1

FEV = target: T6, FEV (Homo sapiens, UniProt Q99581 1-238)
T6 sequence: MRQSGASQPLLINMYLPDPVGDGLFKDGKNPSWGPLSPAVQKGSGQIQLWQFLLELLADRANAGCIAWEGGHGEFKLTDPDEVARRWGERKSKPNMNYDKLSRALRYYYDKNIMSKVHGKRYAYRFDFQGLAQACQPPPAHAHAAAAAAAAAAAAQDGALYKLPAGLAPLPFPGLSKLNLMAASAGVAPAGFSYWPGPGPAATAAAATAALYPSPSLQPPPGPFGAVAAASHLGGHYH
Method in brief: as §1

ETV5 = ETV5 (Homo sapiens, UniProt P41161 1-510)
Method in brief: as §1

ELF4 = ELF4 (Homo sapiens, UniProt Q99607 1-663)
Method in brief: as §1

ELF3 = target: T7, ELF3 (Homo sapiens, UniProt P78545 1-371)
T7 sequence: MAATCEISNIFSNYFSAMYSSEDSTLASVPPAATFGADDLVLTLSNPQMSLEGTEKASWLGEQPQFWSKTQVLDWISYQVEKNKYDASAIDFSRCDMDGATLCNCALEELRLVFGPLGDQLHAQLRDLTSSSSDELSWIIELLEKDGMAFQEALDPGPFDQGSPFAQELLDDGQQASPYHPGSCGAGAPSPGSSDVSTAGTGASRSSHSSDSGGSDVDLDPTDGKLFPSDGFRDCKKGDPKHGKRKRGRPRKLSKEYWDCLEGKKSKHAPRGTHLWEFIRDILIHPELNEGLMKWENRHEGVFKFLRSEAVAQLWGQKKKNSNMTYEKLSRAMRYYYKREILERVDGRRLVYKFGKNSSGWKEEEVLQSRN
Method in brief: as §1

ETV1 = ETV1 (Homo sapiens, UniProt P50549 1-477)
Method in brief: as §1

ERF = target: T8, ERF (Homo sapiens, UniProt P50548 1-548)
T8 sequence: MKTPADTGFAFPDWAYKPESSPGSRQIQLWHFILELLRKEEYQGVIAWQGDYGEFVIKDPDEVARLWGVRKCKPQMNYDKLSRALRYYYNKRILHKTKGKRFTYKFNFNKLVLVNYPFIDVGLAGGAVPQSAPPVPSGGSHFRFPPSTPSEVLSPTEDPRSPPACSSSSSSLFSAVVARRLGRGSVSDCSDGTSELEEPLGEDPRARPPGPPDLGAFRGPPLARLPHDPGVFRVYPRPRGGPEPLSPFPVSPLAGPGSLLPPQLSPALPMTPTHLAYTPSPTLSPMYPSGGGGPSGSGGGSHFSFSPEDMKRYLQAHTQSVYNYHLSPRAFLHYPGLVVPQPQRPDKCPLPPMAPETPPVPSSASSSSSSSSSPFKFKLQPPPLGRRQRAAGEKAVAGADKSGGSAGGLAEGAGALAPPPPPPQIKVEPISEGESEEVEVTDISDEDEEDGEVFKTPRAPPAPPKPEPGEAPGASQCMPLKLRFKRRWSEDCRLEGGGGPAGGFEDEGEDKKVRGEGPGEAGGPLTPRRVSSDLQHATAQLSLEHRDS
Method in brief: as §1

ETV3L = target: T9, ETV3L (Homo sapiens, UniProt Q6ZN32 1-361)
T9 sequence: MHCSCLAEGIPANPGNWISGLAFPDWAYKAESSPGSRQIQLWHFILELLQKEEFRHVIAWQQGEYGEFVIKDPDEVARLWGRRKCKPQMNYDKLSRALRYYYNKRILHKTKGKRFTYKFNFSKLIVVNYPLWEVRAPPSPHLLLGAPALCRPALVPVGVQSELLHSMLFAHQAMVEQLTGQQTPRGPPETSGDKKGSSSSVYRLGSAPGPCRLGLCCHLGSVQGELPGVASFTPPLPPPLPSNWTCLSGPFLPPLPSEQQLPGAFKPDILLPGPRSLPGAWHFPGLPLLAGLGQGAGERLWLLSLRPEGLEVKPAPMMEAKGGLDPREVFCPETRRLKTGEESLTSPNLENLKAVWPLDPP
Method in brief: as §1

ETS2 = target: T10, ETS2 (Homo sapiens, UniProt P15036 1-469)
T10 sequence: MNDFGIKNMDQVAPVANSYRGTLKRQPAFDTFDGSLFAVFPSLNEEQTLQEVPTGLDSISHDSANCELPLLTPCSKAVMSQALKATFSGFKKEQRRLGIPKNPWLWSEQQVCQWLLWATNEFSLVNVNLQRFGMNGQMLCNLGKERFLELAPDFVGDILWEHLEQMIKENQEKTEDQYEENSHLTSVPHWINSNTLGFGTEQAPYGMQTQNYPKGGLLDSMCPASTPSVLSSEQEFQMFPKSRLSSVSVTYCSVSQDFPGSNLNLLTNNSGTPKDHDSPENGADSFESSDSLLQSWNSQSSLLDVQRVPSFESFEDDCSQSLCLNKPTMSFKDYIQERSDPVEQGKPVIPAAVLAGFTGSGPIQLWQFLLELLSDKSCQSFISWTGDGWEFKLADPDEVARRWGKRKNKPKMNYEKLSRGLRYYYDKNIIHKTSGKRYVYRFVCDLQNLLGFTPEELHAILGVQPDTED
Method in brief: as §1

SPDEF = target: T11, SPDEF (Homo sapiens, UniProt O95238 1-335)
T11 sequence: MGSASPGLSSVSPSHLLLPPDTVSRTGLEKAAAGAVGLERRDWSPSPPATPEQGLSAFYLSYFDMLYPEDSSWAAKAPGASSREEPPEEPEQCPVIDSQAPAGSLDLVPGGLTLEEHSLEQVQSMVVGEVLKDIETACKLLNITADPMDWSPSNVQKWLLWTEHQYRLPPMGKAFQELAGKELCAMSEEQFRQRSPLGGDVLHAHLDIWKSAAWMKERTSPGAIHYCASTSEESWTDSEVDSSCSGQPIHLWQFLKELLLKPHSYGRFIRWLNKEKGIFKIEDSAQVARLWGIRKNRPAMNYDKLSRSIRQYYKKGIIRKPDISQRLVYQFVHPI
Method in brief: as §1

ETV7 = target: T12, ETV7 (Homo sapiens, UniProt Q9Y603 1-341)
T12 sequence: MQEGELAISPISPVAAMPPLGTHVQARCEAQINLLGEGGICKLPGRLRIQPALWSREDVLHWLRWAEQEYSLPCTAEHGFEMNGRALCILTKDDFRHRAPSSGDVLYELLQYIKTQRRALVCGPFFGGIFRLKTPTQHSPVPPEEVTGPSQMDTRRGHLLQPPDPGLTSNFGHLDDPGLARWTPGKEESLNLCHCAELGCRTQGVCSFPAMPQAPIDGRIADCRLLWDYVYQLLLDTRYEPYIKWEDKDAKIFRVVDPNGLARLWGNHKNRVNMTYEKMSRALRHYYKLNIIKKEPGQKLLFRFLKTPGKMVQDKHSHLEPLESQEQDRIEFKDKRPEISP
Method in brief: as §1

ETV3 = target: T13, ETV3 (Homo sapiens, UniProt P41162-2 1-143)
T13 sequence: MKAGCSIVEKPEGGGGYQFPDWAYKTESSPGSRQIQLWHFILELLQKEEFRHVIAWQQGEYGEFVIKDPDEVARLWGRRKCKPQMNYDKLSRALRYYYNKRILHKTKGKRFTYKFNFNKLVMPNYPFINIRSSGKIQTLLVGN
Method in brief: as §1

ETV6 = ETV6 (Homo sapiens, UniProt P41212 1-452)
Method in brief: as §1

Chain of ETV6 (P41212 whole entry): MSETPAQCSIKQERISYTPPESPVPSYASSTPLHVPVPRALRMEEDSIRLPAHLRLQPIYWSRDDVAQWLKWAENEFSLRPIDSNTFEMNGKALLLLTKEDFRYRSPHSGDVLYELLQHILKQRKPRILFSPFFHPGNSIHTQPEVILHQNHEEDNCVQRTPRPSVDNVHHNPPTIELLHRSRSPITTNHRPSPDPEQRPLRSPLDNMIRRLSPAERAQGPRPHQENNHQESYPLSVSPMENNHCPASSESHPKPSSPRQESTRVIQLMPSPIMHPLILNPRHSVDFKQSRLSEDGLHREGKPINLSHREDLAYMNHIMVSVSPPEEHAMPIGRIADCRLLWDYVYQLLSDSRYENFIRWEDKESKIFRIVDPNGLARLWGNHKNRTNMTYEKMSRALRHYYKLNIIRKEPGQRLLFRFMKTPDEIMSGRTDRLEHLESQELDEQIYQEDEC
Chain of ELF4 (Q99607 whole entry): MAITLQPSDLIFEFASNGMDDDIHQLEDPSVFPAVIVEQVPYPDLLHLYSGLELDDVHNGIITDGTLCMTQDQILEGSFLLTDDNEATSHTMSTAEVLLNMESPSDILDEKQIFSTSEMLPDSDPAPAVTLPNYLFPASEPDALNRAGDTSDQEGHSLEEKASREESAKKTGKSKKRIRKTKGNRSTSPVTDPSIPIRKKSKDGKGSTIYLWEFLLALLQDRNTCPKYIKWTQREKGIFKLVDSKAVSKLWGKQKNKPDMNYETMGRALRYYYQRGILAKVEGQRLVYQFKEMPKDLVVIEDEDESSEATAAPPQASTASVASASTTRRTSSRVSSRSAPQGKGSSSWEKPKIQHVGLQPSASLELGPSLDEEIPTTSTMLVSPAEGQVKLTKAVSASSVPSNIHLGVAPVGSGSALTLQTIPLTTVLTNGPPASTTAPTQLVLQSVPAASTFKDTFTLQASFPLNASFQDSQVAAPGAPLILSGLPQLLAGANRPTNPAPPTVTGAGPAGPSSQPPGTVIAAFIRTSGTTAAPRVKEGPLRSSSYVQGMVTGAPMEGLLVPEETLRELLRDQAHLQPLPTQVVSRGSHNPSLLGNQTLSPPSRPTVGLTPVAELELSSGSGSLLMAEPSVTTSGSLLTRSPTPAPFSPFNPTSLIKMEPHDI
Chain of ETV5 (P41161 whole entry): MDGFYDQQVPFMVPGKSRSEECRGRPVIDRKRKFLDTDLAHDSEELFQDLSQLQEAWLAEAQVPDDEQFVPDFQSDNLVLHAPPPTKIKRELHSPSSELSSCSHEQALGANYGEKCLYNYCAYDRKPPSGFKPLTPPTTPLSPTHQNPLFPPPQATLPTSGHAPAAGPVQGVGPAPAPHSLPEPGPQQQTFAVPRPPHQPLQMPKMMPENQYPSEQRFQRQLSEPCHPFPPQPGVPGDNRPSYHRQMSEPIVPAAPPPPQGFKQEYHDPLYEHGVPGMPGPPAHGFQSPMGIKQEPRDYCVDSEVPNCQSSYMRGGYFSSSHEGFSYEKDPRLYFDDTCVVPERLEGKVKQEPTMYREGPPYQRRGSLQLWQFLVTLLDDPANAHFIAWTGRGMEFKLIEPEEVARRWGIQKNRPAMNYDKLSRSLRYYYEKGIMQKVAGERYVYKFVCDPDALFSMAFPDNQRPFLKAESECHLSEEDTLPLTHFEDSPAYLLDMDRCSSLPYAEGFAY
Chain of ELF1 (P32519 whole entry): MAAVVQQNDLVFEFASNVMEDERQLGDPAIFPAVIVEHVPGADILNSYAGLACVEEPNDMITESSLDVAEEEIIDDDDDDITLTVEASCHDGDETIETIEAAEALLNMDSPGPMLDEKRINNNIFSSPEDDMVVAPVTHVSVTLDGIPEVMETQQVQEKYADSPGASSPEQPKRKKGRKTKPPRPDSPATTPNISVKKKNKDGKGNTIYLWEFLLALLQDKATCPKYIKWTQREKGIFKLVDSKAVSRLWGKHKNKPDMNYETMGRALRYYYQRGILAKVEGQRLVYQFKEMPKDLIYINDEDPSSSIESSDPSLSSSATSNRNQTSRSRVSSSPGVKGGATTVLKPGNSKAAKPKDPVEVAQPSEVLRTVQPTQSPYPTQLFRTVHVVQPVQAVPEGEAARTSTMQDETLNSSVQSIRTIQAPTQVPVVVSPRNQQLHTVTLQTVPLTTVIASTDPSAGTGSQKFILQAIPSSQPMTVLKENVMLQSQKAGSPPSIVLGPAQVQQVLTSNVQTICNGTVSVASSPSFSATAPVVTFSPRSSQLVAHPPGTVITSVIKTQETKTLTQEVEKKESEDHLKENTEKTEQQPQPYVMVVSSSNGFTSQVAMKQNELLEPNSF
Chain of ETV1 (P50549 whole entry): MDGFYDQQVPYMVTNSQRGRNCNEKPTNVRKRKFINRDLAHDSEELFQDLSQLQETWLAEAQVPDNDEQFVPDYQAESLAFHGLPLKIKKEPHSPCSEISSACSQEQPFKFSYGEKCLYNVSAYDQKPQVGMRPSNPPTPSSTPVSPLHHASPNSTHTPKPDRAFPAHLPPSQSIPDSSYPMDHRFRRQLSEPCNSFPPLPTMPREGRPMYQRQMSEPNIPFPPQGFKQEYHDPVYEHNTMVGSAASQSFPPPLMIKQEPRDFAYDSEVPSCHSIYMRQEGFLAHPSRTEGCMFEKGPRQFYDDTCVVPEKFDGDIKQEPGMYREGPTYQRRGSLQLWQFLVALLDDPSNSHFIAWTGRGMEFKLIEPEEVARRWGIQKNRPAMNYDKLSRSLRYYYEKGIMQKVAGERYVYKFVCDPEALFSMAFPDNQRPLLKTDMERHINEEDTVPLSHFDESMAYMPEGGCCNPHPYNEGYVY

Q: What does the source list for ACGCCG?
A: binding signal (ELK1): 1.11 fold enrichment (6-mer frequency, TF over GST control); binding signal (GABPA): 1.11 fold enrichment (6-mer frequency, TF over GST control); binding signal (ERG): 1.02 fold enrichment (6-mer frequency, TF over GST control); binding signal (ELF1): 1.13 fold enrichment (6-mer frequency, TF over GST control); binding signal (EHF): 1.14 fold enrichment (6-mer frequency, TF over GST control); binding signal (ELK3): 1.11 fold enrichment (6-mer frequency, TF over GST control); binding signal (FEV): 1.14 fold enrichment (6-mer frequency, TF over GST control); binding signal (ETV5): 1.12 fold enrichment (6-mer frequency, TF over GST control); binding signal (ELF4): 1.07 fold enrichment (6-mer frequency, TF over GST control); binding signal (ELF3): 1.15 fold enrichment (6-mer frequency, TF over GST control); binding signal (ETV1): 1.11 fold enrichment (6-mer frequency, TF over GST control); binding signal (ERF): 1.12 fold enrichment (6-mer frequency, TF over GST control); binding signal (ETV3L): 1.08 fold enrichment (6-mer frequency, TF over GST control); binding signal (ETS2): 1.01 fold enrichment (6-mer frequency, TF over GST control); binding signal (SPDEF): 1.04 fold enrichment (6-mer frequency, TF over GST control); binding signal (ETV7): 1.14 fold enrichment (6-mer frequency, TF over GST control); binding signal (ETV3): 1.05 fold enrichment (6-mer frequency, TF over GST control); binding signal (ETV6): 1.14 fold enrichment (6-mer frequency, TF over GST control)
